Compound activity deposited in PubChem BioAssay by Johns Hopkins Ion Channel Center.
KCNQ2 enhance: potentiators of rat KCNQ2 potassium channel. Potassium voltage-gated channel subfamily KQT member 2 (Rattus norvegicus), O88943. CHO-K1 KCNQ2, FluxOR thallium flux fluorescence; stronger effect = higher value. B-score at 10 µM. hit rate 0.54% among 310,000;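 active = fluorescence ratio B-score at least 3 SD of library B-scores, with initial fluorescence B-score within 3 of them, cut at about 5.3 in these data; same plate scores as AID 2156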;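 also: B-score of peak minus minimum over baseline fluorescence ratio after K+ and Tl+ stimulus; positive B-score means potentiation of KCNQ2 with more thallium influx and brighter signal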
KCNQ2 block: rat KCNQ2 potassium channel inhibitors, primary screen, cell-based, CHO-K1, FluxOR thallium flux, B-score | 20 min; stronger effect = lower value | hit rate 1.1% among 310,000 | B-score at 10 µM | Potassium voltage-gated channel subfamily KQT member 2 (Rattus norvegicus), O88943;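 active = fluorescence ratio B-score at most minus 3 library SDs, with starting brightness B-score within 2 library SDs, cut at about -5.5 in these data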
Kir21 conf inh: mouse Kir2.1 channel blockers, retest, confirmation, cell-based, FluxOR thallium flux, duplicate | Tl flux remaining, % of negative control (stronger effect = lower value), % at 10 µM | hit rate 41% among 2,300 | shares compounds with KCNQ2 enhance | AID 2032, 2009 | Kir2.1-expressing cells, FluxOR thallium flux fluorescence; stronger effect = lower value;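 active = Primary-screen hit whose thallium flux fell at least 3 control SD below untreated wells in both duplicates, with normal baseline fluorescence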
HEK293 ctr: counter-screen for Kir2.1 inhibitors: effect in parental HEK293 cells; shares compounds with KCNQ2 enhance; FluxOR thallium flux fluorescence; 0% = unstimulated blank wells; FluxOR signal as % of negative control (100 = no effect), % at 10 µM; hit rate 19% among 2,300; AID 2105;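 active = dye signal at least 3 control SD above or below untreated wells in both duplicates, raw fluorescence within 3, either direction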;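 also: percent is based on the flux ratio of peak minus minimum fluorescence over baseline F0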
CHO-K1 ctr: nonspecific thallium flux increase in parental CHO-K1, confirmation, counter-screen for KCNQ2 potentiator project, cell-based, FluxOR thallium flux, duplicate; parental CHO-K1 cells, FluxOR thallium flux fluorescence; zero = vehicle mean+3SD, 100% = vehicle-minus-blank window; AID 2282, 2010; shares compounds with KCNQ2 enhance; activity increase over 3SD of controls, % at 10 µM; hit rate 43% among 1,200;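 active = signal rise of at least 3 SD above the untreated control mean, in both duplicate wells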;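 also: counter screen of KCNQ2 potentiator hits so any rise reflects channel-independent effects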
KCNQ1 pot spec: human KCNQ1 channel potentiation off-target, confirmation, selectivity assay for KCNQ2 potentiator project, cell-based, CHO, FluxOR thallium flux; hit rate 28% among 1,200; CHO KCNQ1 stable, FluxOR thallium flux fluorescence; beyond 3SD, as % of vehicle-control signal; AID 2283, 2010; activation over 3SD threshold, % at 10 µM; shares compounds with KCNQ2 enhance;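 active = fluorescence ratio rise of at least 3 SD of vehicle wells above their mean, in both replicate wells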
KCNQ2 pot conf: rat KCNQ2 channel potentiators, confirmation, cell-based, CHO, FluxOR thallium flux, duplicate | shares compounds with KCNQ2 enhance | CHO-KCNQ2 cells, FluxOR thallium flux fluorescence | potentiation, less the hit threshold, % at 10 µM | hit rate 68% among 1,200 | AID 2287, 2010;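 active = fluorescence ratio rising 3 SD or more over the vehicle control mean in both replicates, plus primary screen hit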;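 also: peak minus minimum thallium fluorescence divided by baseline after K/Tl stimulus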
Kir2-1 sel: mouse Kir2.1 channel activation off-target, confirmation, selectivity assay for KCNQ2 potentiator project, cell-based, HEK293, FluxOR thallium flux. shares compounds with KCNQ2 enhance. HEK293 Kir2.1, FluxOR thallium flux fluorescence. activity over 3SD threshold, % at 10 µM. hit rate 2% among 1,200;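 active = fluorescence ratio rise of at least 3 SD above the vehicle-control mean, seen in both replicates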
KCNQ2 W236L MoA: potentiators of retigabine-insensitive KCNQ2 W236L, mechanism study for KCNQ2 potentiator project, cell-based, rat KCNQ2 W236L, CHO, automated patch clamp. shares compounds with KCNQ2 enhance. automated patch clamp current. current increase over 3SD of negative controls (%), stronger effect = higher value, % at 25 µM. hit rate 10% among 940. AID 2558, 2010;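 active = current increase at least 3 SD of the untreated controls above them in both duplicate recordings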
Target sequence (O88943 whole entry W236L, looked up): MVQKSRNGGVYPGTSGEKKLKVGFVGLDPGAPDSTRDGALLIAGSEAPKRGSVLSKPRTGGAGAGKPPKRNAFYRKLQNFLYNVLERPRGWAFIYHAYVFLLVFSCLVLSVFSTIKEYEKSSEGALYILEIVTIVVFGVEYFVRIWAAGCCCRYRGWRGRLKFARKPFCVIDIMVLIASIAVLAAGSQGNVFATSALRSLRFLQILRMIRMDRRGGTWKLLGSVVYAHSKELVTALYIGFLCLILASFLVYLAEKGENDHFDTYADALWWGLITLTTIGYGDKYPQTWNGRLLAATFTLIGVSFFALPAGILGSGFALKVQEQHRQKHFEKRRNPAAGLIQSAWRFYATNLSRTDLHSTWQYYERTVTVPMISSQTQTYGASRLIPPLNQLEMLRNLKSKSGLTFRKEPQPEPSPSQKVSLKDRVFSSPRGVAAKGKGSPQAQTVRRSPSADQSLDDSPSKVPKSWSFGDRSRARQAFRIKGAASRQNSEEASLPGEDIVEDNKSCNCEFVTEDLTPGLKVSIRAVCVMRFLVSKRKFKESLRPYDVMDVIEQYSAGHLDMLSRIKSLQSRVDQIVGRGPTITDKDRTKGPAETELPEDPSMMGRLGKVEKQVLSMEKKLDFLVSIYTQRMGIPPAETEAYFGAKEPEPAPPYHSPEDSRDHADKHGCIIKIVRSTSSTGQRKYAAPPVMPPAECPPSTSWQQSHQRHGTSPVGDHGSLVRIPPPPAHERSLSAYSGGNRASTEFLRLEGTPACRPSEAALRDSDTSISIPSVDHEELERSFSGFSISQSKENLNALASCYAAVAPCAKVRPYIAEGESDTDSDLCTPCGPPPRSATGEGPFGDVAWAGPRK
A number is an active result; - = inactive; . = not tested or not shown. Compounds with a hit are over-represented: about 1.6% of the library has one in this group of screens.

SMILES | KCNQ2 enhance | KCNQ2 block | Kir21 conf inh | HEK293 ctr | others
CCC(C)NC(=O)C1CCC(=O)N1CCc1ccccc1 (configuration not stated) | - | - | . | .
COc1ccc(NC(=O)C2CC3CCC2C3)c(OC)c1 (configuration not stated) | 9.81 | - | - | - | CHO-K1 ctr=68.9;KCNQ1 pot spec=57.5;KCNQ2 pot conf=60.7;Kir2-1 sel=-;KCNQ2 W236L MoA=-
CC1(C)C(=O)OC(c2c3ccccc3cc3ccccc23)C(C)(C)C1=O (configuration not stated) | 6.19 | - | - | - | CHO-K1 ctr=11.8;KCNQ1 pot spec=90.5;KCNQ2 pot conf=-;Kir2-1 sel=-
COc1cc(C)nc(N(Cc2ccccc2)S(=O)(=O)c2ccccc2)n1 | . | - | . | .
O=C(Nc1ccc(Br)cc1)NC1CCCCCCC1 | . | - | . | .
CCCn1cc(NC(=O)c2cc(-c3ccccc3)on2)cn1 | 5.7 | - | - | - | CHO-K1 ctr=24;KCNQ1 pot spec=-;KCNQ2 pot conf=-
COc1ccc(CNCCC(c2ccc(OC)cc2)c2ccccc2OC)cc1 (configuration not stated) | . | - | 38.5% | -
CCNS(=O)(=O)c1ccc(CCC(=O)NCc2ccncc2)cc1 | - | - | . | .
Nc1ccc2c(c1)N=[N+]([O-])c1cc(N)ccc1C2 | - | - | . | .
O=C(Nc1ccnn1C1CCN(C2CCCC2)CC1)c1ccccc1 | . | - | . | .
CSCCC(N=C1NS(=O)(=O)c2ccccc21)C(=O)NCCc1ccccc1 (configuration not stated) | - | - | . | .
CCC(=O)NC(=S)NNC(=O)c1ccccc1[N+](=O)[O-] | . | - | . | .
CNC(=S)N(Cc1cc2cc(OC)c(OC)cc2[nH]c1=O)C1CCCC1 | . | - | . | .
Cc1ccc(CN2CCSCC2)c(C)c1 | - | - | . | .
Cc1ccc(CN=C(Nc2ccccc2)NC2CCCCC2)cc1 | . | - | 60% | -
Cc1[nH][nH]c(=O)c1C(c1ccc(-c2cccc(C(=O)O)c2)o1)c1c(C)[nH][nH]c1=O | . | - | . | .
Clc1ccc(SCc2cn3ccsc3n2)cc1 | . | - | . | .
CCOC(=O)C1CCN(Cc2cccc(Oc3ccc(Cl)cc3)c2)CC1 | . | - | . | .
CCOC(=O)C1=C(Cn2cnc3ccccc32)NC(=O)NC1c1cc(C)ccc1C (configuration not stated) | 6.61 | - | - | 52.5% | CHO-K1 ctr=-;KCNQ1 pot spec=-;KCNQ2 pot conf=-;Kir2-1 sel=-;KCNQ2 W236L MoA=-
O=C(NCc1ccc(F)cc1)Nc1ccc(Cl)cc1 | - | - | . | .
CCOc1ccc(Nc2nc(N)c3ccccc3n2)cc1 | - | - | 50% | -
CCN(CCCNC(=O)Cn1ncc2c([nH]c3ccc(C)cc32)c1=O)Cc1ccccc1 | . | - | . | .
COC(=O)C1=NN(C(=O)c2cccc(Br)c2)C(O)(c2ccc(Cl)cc2)C1 (configuration not stated) | 15.8 | - | - | - | CHO-K1 ctr=18.3;KCNQ1 pot spec=-;KCNQ2 pot conf=65.2;Kir2-1 sel=-;KCNQ2 W236L MoA=-
